PubChem BioAssay (Tox21)
Records with an inconclusive call do not appear. The source made the active and inactive calls. Unless noted, the call rests on the fitted dose curve; in most records, active means well fitted curve in the direction sought with a large enough effect in the repeat runs; inconclusive means weak or mixed curves; inactive means no such curve, though single readings can be large; an effect the other way counts as inactive or inconclusive.

Columns and labels:
[1] = qHTS assay to identify small molecule HDAC inhibitors (AID 1259364); further: top concentration of the series differs between compounds; nearly all actives have a fitted effect of over 45% in size
Summary of the method: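 Luminescence read after 30 min room-temperature HDAC-Glo incubation measures cellular class I/II HDAC activity. Compounds were applied for 2 hr at 37 C to HCT-116 wild-type cells seeded the day before.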

[2] = qHTS assay to identify small molecule HDAC inhibitors - cell viability counter screen (AID 1259365); further: series mostly up to about 92 µM; nearly all actives have a fitted effect of over 50% in size
Summary of the method: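 Following a 2hr exposure of overnight-plated wild-type HCT-116 cells to DMSO-delivered compounds, CellTiter-Glo was added and luminescence recorded after 30min at room temperature.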

[3] = qHTS assay to identify small molecule agonists of the sonic hedgehog signaling (Shh) pathway - cell viability counter screen (AID 1259366); further: nearly all actives have a fitted effect of over 50% in size
Summary of the method: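 After a 4hr attachment at 37C, NIH/3T3 cells bearing an integrated Gli1-driven luciferase reporter were dosed with compounds. Treatment lasted 24hr, with the final hour including CellTiter-Fluor for a fluorescence viability measurement.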

[4] = qHTS assay to identify small molecule antagonists of the sonic hedgehog signaling (Shh) pathway - cell viability counter screen (AID 1259367); further: nearly all actives have a fitted effect of over 55% in size
Summary of the method: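 Tox21 library chemicals were tested on a Gli1-Luc NIH/3T3 clone (2,000 cells/well) stimulated by conditioned medium; viability was quantified as fluorescence from CellTiter-Fluor reagent added at 23 hr.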

[5] = qHTS assay to identify small molecule agonists of the sonic hedgehog signaling (Shh) pathway (AID 1259368; calls by dose curve;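 further: NIH/3T3-derived 3T3Gli1-Luc cells carrying a stable Gli1-driven firefly luciferase reporter; series mostly up to about 92 µM; nearly all actives have a fitted effect of over 15% in size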)
Summary of the method: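 Luminescence was read after 30 min at room temperature with luciferase reagent. Before that, 3T3Gli1-Luc cells (NIH/3T3 clone, stable Gli1-Luc reporter; 2,000/well) were exposed to compounds for 24 hr at 37C, 5% CO2, compounds being added 4 hr post-plating.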

[6] = qHTS assay to identify small molecule antagonists of the sonic hedgehog signaling (Shh) pathway (AID 1259369; calls by dose curve; further: nearly all actives have a fitted effect of over 45% in size)
Summary of the method: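 Antagonist mode: compound added to 3T3 Gli1-Luc cells followed by conditioned-medium stimulation, 24 h at 37 C, 5% CO2. Inhibition taken as loss of Gli1-driven luciferase luminescence.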

[7] = target: Estrogen receptor beta (Homo sapiens) (UniProt Q92731); assay: qHTS assay to identify small molecule agonists of the estrogen receptor beta (ER-beta) signaling pathway (AID 1259377; active means well fitted activation curve with a large enough effect in the signal ratio in the repeat runs, not every such curve was filed as active; the % refers to the signal ratio)
Summary of the method: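 In HEK293T cells bearing a UAS-beta-lactamase reporter under ER-beta control, DMSO-delivered compounds were incubated for 16 hr at 37C. Activity was detected as fluorescence 2 hours after LiveBLAzer B/G FRET substrate addition.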

[8] = target: Estrogen receptor beta (Homo sapiens) (UniProt Q92731); assay: qHTS assay to identify small molecule antagonists of the estrogen receptor beta (ER-beta) signaling pathway (AID 1259378; active means well fitted inhibition curve with a large enough effect in the signal ratio in the repeat runs, not every such curve was filed as active; the % refers to the signal ratio)
Summary of the method: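 ER-beta-UAS-bla HEK293T cells in 2% charcoal-stripped FBS medium treated with compound plus 1nM final 17-beta-estradiol for 16 hr at 37C. Beta-lactamase reporter read by FRET substrate fluorescence after 2 hours at room temperature.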

[9] = qHTS assay to identify small molecule agonists of the androgen receptor (AR) signaling pathway in the presence of an antagonist - cell viability counter screen (AID 1259379);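 further: MDA-kb2 human breast cancer cells carrying an MMTV luciferase reporter; series mostly up to about 92 µM; nearly all actives have a fitted effect of over 25% in size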
Summary of the method: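 Cytotoxicity counter-screen run in the same wells as the nilutamide-challenged (3.0 µM final) AR agonist assay in MDA-kb2 cells. Compounds tested at 15 concentrations for 16 h, 37 °C without CO2; CellTiter-Fluor fluorescence read.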

[10] = qHTS assay to identify small molecule agonists of the estrogen receptor beta (ER-beta) signaling pathway - cell viability counter screen (AID 1259380); further: nearly all actives have a fitted effect of over 30% in size
Summary of the method: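 Cell viability counter screen: CellTiter-Glo luminescence (30 min, room temperature) measured in the same wells as the beta-lactamase readout, after 16 hr compound exposure at 37C of ER-beta-bla HEK293T cells in 2% charcoal-stripped FBS medium.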

[11] = qHTS assay to identify small molecule antagonists of the estrogen receptor beta (ER-beta) signaling pathway - cell viability counter screen (AID 1259382); further: series mostly up to about 92 µM; nearly all actives have a fitted effect of over 55% in size
Summary of the method: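 Cytotoxicity was measured in the same wells by CellTiter-Glo luminescence after 30 min at room temperature. Cells were ER-beta-bla HEK293T in charcoal-stripped serum, given compound together with 1 nM E2 and incubated 16 h at 37C.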

[12] = target: Estrogen receptor (Homo sapiens) (UniProt P03372); assay: qHTS assay to identify small molecule agonists of the estrogen receptor alpha (ER-alpha) signaling pathway in the presence of an antagonist (AID 1259383; calls by dose curve; further: top concentration of the series differs between compounds; nearly all actives have a fitted effect of over 15% in size)
Summary of the method: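 Agonist-mode confirmation run in the presence of 10.0nM (final) ICI-182,780 antagonist. The reporter was ERE-driven luciferase in VM7Luc4E2 cells, grown in charcoal-stripped serum. Cells were exposed to 15-concentration compound series for 22hr, then ONE-Glo luminescence was read.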

[13] = qHTS assay to identify small molecule agonists or antagonists of the thyroid stimulating hormone receptor (TSHR) signaling pathway - wild type cell line counter screen (AID 1259384; calls by dose curve)
Summary of the method: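 Wild-type Hek293 cells, 800/well, 18 h at 37C, then compound with Ro20-1724 for 30 min RT. cAMP by HTRF (cAMP-d2/anti-cAMP cryptate), 1 h RT, fluorescence read. 15 concentrations, triplicates.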

[14] = target: Thyrotropin receptor (Homo sapiens) (UniProt P16473); assay: qHTS assay to identify small molecule antagonists of the thyroid stimulating hormone receptor (TSHR) signaling pathway (AID 1259385; calls by dose curve; further: nearly all actives have a fitted effect of over 20% in size)
Summary of the method: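 TSHR-HEK293 cells (800/well) plated 18 h, then compounds with Ro20-1724 and TSH at 1.5 ng/mL final, 30 min at room temperature. cAMP quantified by HTRF (cAMP-d2/anti-cAMP-cryptate, 1 h); 15 concentrations in triplicate.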

[15] = qHTS assay to identify small molecule agonists of the estrogen receptor alpha (ER-alpha) signaling pathway in the presence of an antagonist - cell viability counter screen (AID 1259386); further: series mostly up to about 92 µM; nearly all actives have a fitted effect of over 30% in size
Summary of the method: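 Compounds tested at 15 concentrations for 22 h at 37C alongside 10.0nM (final) ICI-182,780 antagonist, in VM7Luc4E2 cells grown in phenol red-free, charcoal-stripped medium. Viability read by CellTiter-Fluor fluorescence after 1 h reagent incubation.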

[16] = target: Progesterone receptor (Homo sapiens) (UniProt P06401); assay: qHTS assay to identify small molecule agonists of the progesterone receptor (PR) signaling pathway (AID 1346784; calls by dose curve; further: nearly all actives have a fitted effect of over 30% in size)
Summary of the method: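 Using charcoal-stripped serum (2%) to limit endogenous steroids, PR-UAS-bla HEK 293T cells received compounds for 16 hr at 37C after 6 hr plating; beta-lactamase FRET fluorescence was recorded following 2 hr substrate loading at room temperature.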

[17] = target: Progesterone receptor (Homo sapiens) (UniProt P06401); assay: qHTS assay to identify small molecule antagonists of the progesterone receptor (PR) signaling pathway (AID 1346795; active means well fitted inhibition curve with a large enough effect in the signal ratio in the repeat runs, not every such curve was filed as active; the % refers to the signal ratio)
Summary of the method: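 Inhibition of R5020-induced (1 nM final) beta-lactamase reporter signal in PR-UAS-bla HEK293T cells was scored by FRET fluorescence after overnight (16 hr) compound treatment.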

[18] = qHTS assay to identify small molecule antagonists of the progesterone receptor (PR) signaling pathway - cell viability counter screen (AID 1346798); further: series mostly up to about 92 µM; nearly all actives have a fitted effect of over 50% in size
Summary of the method: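 ATP content as viability readout: CellTiter-Glo luminescence, 30 min room temperature, in PR-UAS-bla HEK293T cells after 16 hr compound/R5020 treatment at 37C and 5% CO2.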

[19] = qHTS assay to identify small molecule agonists of the progesterone receptor (PR) signaling pathway - cell viability counter screen (AID 1346799; calls by dose curve; further: nearly all actives have a fitted effect of over 45% in size)
Summary of the method: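 Cytotoxicity in PR-bla HEK293T cells: 16 h compound, 37C; CellTiter-Glo added post-FRET read; luminescence after 30 min RT.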

[20] = target: Androgen receptor (Homo sapiens) (UniProt P10275); assay: qHTS assay to identify small molecule agonists of the androgen receptor (AR) signaling pathway in the presence of an antagonist (AID 1259381; calls by dose curve; further: nearly all actives have a fitted effect of over 15% in size)
Summary of the method: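 Agonist-mode confirmation run against 3.0 uM final nilutamide: compounds titrated at 15 concentrations onto MDA-kb2 MMTV-luciferase reporter cells. Luminescence measured with ONE-Glo following 16 hr incubation, 37C, 0% CO2.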

Measured: Potency

Chain of Androgen receptor (Homo sapiens) (P10275 whole entry, looked up): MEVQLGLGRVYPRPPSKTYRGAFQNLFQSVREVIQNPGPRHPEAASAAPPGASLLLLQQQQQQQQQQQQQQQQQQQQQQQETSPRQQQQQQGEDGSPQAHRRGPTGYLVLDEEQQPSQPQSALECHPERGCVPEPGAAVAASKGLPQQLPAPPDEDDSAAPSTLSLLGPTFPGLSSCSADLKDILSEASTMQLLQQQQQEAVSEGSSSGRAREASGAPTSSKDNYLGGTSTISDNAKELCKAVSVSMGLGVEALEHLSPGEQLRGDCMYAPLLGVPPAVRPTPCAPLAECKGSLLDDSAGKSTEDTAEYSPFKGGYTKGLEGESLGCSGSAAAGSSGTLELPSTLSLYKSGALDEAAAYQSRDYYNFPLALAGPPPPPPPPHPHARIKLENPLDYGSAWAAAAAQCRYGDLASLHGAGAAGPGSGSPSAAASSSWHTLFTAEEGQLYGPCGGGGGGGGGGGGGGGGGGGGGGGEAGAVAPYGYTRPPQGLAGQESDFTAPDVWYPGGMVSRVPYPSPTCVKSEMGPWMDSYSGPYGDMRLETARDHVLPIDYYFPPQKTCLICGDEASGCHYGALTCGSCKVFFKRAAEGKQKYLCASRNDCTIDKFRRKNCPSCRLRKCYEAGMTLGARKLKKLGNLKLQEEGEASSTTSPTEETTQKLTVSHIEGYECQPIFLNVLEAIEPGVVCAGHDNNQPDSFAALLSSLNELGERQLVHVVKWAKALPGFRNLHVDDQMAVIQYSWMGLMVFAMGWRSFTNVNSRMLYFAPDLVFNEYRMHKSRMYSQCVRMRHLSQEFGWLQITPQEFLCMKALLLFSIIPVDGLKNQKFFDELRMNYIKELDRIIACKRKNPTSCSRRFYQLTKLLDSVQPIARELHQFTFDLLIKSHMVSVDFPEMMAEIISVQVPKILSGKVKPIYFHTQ
Chain of Estrogen receptor beta (Homo sapiens) (Q92731 whole entry, looked up): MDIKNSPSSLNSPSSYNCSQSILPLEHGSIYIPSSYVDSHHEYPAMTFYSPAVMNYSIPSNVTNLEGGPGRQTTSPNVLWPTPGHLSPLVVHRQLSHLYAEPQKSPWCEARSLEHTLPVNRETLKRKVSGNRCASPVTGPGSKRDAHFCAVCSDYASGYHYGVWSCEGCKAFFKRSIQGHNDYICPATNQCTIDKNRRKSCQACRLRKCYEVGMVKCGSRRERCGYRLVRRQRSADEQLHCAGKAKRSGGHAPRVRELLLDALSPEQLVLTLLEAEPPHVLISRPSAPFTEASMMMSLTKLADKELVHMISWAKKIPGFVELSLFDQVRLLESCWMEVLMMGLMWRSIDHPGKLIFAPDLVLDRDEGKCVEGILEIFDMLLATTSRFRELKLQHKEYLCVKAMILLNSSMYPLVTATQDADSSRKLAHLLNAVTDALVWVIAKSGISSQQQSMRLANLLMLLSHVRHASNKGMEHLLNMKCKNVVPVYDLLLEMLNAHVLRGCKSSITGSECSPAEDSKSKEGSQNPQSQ
Chain of Progesterone receptor (Homo sapiens) (P06401 whole entry, looked up): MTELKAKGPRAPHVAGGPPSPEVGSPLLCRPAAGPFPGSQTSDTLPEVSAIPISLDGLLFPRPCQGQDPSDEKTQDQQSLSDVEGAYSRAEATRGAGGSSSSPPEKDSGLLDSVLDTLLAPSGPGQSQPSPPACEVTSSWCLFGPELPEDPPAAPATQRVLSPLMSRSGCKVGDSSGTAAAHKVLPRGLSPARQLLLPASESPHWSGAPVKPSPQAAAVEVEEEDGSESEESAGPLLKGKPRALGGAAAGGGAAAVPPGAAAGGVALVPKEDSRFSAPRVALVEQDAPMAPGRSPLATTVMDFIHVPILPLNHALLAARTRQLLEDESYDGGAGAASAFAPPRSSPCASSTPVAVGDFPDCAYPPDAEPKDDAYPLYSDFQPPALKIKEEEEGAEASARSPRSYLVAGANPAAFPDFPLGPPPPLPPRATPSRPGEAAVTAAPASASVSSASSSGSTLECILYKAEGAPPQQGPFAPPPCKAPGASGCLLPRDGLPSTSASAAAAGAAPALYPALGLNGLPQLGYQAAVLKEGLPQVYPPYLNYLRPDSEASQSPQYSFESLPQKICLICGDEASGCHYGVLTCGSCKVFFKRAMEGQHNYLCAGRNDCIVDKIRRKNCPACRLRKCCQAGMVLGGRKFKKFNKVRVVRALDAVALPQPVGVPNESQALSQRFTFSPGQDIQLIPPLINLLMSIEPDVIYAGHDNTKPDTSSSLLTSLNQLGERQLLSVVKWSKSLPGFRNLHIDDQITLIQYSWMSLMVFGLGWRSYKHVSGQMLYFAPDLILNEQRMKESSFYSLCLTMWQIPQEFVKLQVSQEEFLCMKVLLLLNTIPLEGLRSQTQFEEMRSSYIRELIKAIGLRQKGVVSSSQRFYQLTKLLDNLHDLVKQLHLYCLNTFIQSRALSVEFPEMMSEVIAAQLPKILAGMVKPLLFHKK
Chain of Estrogen receptor (Homo sapiens) (P03372 whole entry, looked up): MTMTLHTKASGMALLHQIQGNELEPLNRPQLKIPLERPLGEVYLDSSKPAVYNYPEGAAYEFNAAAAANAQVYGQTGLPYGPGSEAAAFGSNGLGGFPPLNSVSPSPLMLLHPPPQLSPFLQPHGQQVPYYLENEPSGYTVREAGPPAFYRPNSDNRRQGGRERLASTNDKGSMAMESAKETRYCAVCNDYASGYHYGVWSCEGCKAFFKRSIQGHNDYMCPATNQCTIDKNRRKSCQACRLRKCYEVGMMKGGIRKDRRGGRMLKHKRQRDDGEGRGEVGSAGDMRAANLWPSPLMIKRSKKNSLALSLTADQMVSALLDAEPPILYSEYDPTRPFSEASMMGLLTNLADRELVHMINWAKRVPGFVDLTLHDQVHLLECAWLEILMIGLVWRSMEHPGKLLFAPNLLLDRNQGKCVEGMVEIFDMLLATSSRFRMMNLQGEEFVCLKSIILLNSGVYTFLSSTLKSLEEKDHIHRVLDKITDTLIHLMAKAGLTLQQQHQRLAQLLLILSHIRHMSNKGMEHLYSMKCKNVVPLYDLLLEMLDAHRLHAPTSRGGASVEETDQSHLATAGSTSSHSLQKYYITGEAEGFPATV
Chain of Thyrotropin receptor (Homo sapiens) (P16473 whole entry, looked up): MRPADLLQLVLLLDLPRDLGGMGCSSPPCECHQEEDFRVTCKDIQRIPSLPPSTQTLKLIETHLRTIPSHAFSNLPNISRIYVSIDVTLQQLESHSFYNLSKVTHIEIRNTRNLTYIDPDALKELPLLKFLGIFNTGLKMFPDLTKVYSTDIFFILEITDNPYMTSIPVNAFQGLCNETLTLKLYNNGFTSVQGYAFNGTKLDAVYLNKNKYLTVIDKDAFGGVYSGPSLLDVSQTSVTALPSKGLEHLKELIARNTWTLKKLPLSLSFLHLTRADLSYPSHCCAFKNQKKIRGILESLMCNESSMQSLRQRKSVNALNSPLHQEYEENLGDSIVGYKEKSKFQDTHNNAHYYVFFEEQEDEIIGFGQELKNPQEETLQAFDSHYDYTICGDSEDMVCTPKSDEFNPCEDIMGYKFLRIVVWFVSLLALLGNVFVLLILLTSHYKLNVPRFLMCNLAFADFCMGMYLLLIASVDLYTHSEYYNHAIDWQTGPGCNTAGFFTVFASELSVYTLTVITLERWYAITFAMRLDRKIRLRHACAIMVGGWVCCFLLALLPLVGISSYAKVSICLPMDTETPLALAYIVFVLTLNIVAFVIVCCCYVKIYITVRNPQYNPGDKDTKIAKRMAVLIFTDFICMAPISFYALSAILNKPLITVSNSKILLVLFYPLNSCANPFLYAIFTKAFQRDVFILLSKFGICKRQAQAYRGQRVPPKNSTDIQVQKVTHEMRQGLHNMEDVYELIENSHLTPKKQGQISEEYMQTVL

CCCC(=O)Nc1ccc(OCC(O)CNC(C)C)c(C(C)=O)c1 (stereo not given)
not listed: [20]
inactive: all other assays above

CC1c2ccccc2CN1NC(=O)c1ccc(Cl)c(S(N)(=O)=O)c1 (stereo not given)
not listed: [10] | [15] | [20]
inactive: all other assays above

C=CCCCCCCCCC(=O)OCCCC
not listed: [14] | [15] | [18] | [20]
inactive: all other assays above

CCCCCCCCCOC(=O)c1ccccc1C(=O)OCCCCCCCCC
not listed: [7] | [19]
inactive: all other assays above

CCN1CCCC1CN (stereo not given)
not listed: [10] | [12] | [19] | [20]
inactive: all other assays above

c1ccc(-c2nn[nH]n2)cc1
not listed: [7] | [20]
inactive: all other assays above

Cn1nnc2c(C(N)=O)ncn2c1=O
not listed: [13] | [14] | [20]
inactive: all other assays above

Cn1c(=O)c2[nH]c(Br)nc2n(C)c1=O
not listed: [12] | [13] | [16] | [18] | [20]
inactive: all other assays above

CCC(C)C(C)=O (stereo not given)
not listed: [10] | [15] | [20]
inactive: all other assays above

COc1cc(OC)nc(O[C@H](C(=O)O)C(OC)(c2ccccc2)c2ccccc2)n1
not listed: [10] | [13] | [17] | [18] | [19]
inactive: all other assays above

N#Cc1cscn1
not listed: [8] | [12] | [20]
inactive: all other assays above

COC(=O)c1cc(Cl)cc(Cl)c1
inactive: all assays above

CCC[C@@H]1C[C@@H](C(=O)N[C@@H]([C@H]2O[C@H](SC)[C@H](O)[C@@H](O)[C@H]2O)[C@@H](C)O)N(C)C1
not listed: [12] | [16] | [17] | [19] | [20]
inactive: all other assays above

C=CC(=O)OCC1CCCO1 (stereo not given)
not listed: [10] | [15] | [17] | [18] | [20]
inactive: all other assays above

Cn1c(=O)c2c(ncn2CCO)n(C)c1=O
not listed: [12] | [19] | [20]
inactive: all other assays above

CC1=C(O)C(=O)C(C)O1 (stereo not given)
not listed: [7] | [20]
inactive: all other assays above
